According to PubChem BioAssay AID1498 (National Center for Advancing Translational Sciences (NCATS), 2009):
Inconclusive results are not listed. The source made the active and inactive calls. Calls follow the shape of the full dose curve.

Test: Confirmation Concentration-Response Assay for Modulators of Lamin A Splicing
Conditions: RFP activity: RFP channel at top concentration, at 46.1 µM; ratio activity: GFP/RFP ratio at top concentration, at 46.1 µM
Description: NCGC Assay Overview: Hutchinson-Gilford Progeria Syndrome (HGPS) is a pediatric premature aging disease caused by a spontaneous mutation in the lamin A/C (LMNA) gene. The mutation activates a cryptic splice site in the LMNA pre-mRNA which results in production of a pre-lamin A protein that cannot be processed properly. The mutant protein accumulates in the nucleus and negatively affects numerous cellular functions. Correction of the splicing defect in HGPS patient cells using a targeted oligonucleotide (exo11) leads to reversal of the cellular disease phenotypes. To identify small molecule modulators of aberrant LMNA splicing, a homogenous assay was constructed in HeLa cells that used a GFP containing minigene to report on correction of aberrant splicing in lamin A and a RFP (DsRed2) to report on cell viability, uniformity and nonspecific effects on the assay signal. This assay was adapted to laser-scanning microplate cytometry (Acumen, TTP Labtech) where miniaturization of the assay to a 1,536-well plate format was possible. Select compounds active in the primary screen (AID 1487) were chosen for confirmation based on potency, efficacy, SAR and activity in other assays in PubChem and at NCGC. References: Bowen, W. P.; Wylie, P. G. Application of Laser-Scanning Fluorescence Microplate Cytometry in High Content Screening. Assay Drug Dev Technol 2006;4:209-221. Scaffidi P, Misteli T. Reversal of the cellular phenotype in the premature aging disease Hutchinson-Gilford progeria syndrome. Nat. Med. 2005;11:440-445.
NCGC Assay Protocol Summary: Reagents/Controls: Stable clones expressing DsRed2 and lamin A-EGFP were generated by Cell and Molecular Technologies in S3 HeLa cells. HeLa cells were prepared for the assay when they were 70-90% confluent. The cells were counted and resuspended in Opti-MEM I (no phenol red; Gibco), 2% FBS, 1% penicillin/ streptomycin (Gibco) at concentration of 120 cells/uL concentration. The suspension was passed through a Falcon basket filter with pore size 40um (Beckton Dickson). Control titrations: column […] 1536-well plate contained a sixteen point titration (1:2 dilutions) in duplicate of ancitabine (Sigma: A8598) beginning at 40 uM final concentration. Column 2 contained a sixteen point titration (1:2 dilutions) of cycloheximide beginning at 1.4 mM final concentration. Column 3 contained ancitabine at 40 uM and column 4 contained was the vehicle control (0.5% DMSO final concentration). Assay Steps: 5 uL of HeLa cells were plated in Aurora LoBase black clear bottom (cyclic-olefin polymer) 1536-well plates at a final density of 600 cells/well. Controls and library compounds were added with a 1536-well pin array using the Kalypsys pin-tool. The plates were then incubated for 48 hrs in a cell-culture incubator (37 °C; 5% CO2, 98% humidity). Following incubation the plates were read on the Acumen Explorer using the 488 nm laser. Data was collected on objects between 10 and 100 um in size. Cell objects were defined by a 15 um width x 10 um depth filter. The ratio of the total object intensity in PMT1 (500-530 nm emission; GFP) over PMT3 (575-640 nm emission; RFP) was calculated for analysis. Keywords: NIH Roadmap, MLSCN, MLI, MLSMR, qHTS, NCGC, lamin A, Progeria, RNA splicing.

SMILES	RFP activity [%]	outcome	ratio activity [%]
c1ccc(C2OCCN3CCCCC23)cc1 (stereo unspecified)	-2.54	inactive	-7.51
CN1C(=O)CCS(=O)(=O)[C@@H]1c1ccc(Cl)cc1	-19.9	inactive	-2.66
